Screens: PubChem, several laboratories
Sampled rows, rich in hits. Any-hit rate of the full collection: about 1.5%.
Mtb hypoxia inh: reduces hypoxia-regulated biosensor signal in M. tuberculosis | M. tuberculosis hypoxia-regulated fluorescent reporter, fluorescence | hit rate 0.1% among 300,000 | fluorescence inhibition, % (concentration not given with the values); in the data active = fluorescence inhibition mostly above about 23%, no sharp cut-off; inactive = mostly below about 17%
VHR inh abs: DUSP3 (human) phosphatase inhibition. P51452. recombinant VHR phosphatase, pNPP absorbance. inhibition, % at 13.3 µM. hit rate 0.52% among 290,000; in the data active = inhibition above about 50%
PrPC surface inh: cell surface PrPC inhibition, primary TR-FRET screen; P04156; TR-FRET read-out; inhibition, % at 13.8 µM; hit rate 0.43% among 370,000; in the data active = inhibition above about 24%
MazEF act: activators of E. coli MazEF toxin-antitoxin RNase. P0AE70. FAM/BHQ RNA-DNA oligo cleavage fluorescence, 5 h. activation, % at 20 µM. hit rate 0.32% among 350,000. AID 504720; in the data active = activation above about 50%
PrP UTR inh: suppresses PrP 5' UTR mRNA reporter expression. cell-based PrP 5' UTR mRNA reporter, plate reader. inhibition, % (no concentration beside the values). hit rate 0.35% among 340,000. AID 488862; in the data active = inhibition above about 52%
SARS 3CLpro inh: SARS-CoV 3CLpro protease inhibition | P0C6X7 | recombinant SARS-CoV 3CLpro, quenched FRET peptide cleavage | inhibition, % at 6 µM | hit rate 0.14% among 290,000 | AID 1706; in the data active = inhibition above about 12%
PrPC confirm: confirmation of inhibitors of cell surface human prion protein; shares compounds with PrPC surface inh; cell surface PrPC level, TR-FRET; inhibition, % at 13.8 µM; hit rate 65% among 1,500; AID 743200; in the data active = inhibition above about 25%
LD9 cytotox: LD9 cell cytotoxicity, PrPc inhibitor counter-screen. shares compounds with PrPC surface inh. LD9 cells cytotoxicity, luminescence viability. inhibition, % at 13.8 µM. hit rate 29% among 1,500; in the data active = inhibition above about 9.5%
Of the large screens only hits and unclear results are named; the others gave an inactive call (follow-up assays come after a bar, where shown).

COc1ccc2ccccc2c1C=NNC(=O)c1cccnc1	none (no result: VHR inh abs, PrPC surface inh, MazEF act, PrP UTR inh, SARS 3CLpro inh)
O=C(NNc1ccccc1)OCc1ccccc1	PrPC surface inh 24.5 (no result: Mtb hypoxia inh, VHR inh abs, PrP UTR inh, SARS 3CLpro inh) | PrPC confirm inactive | LD9 cytotox inactive
COc1ccc(C(=O)N2CCN(c3ncnc4c(-c5ccccc5)nsc34)CC2)cc1	none
NC(=O)CSc1nc(-c2ccccc2)nc2ccccc12	PrPC surface inh 70 (no result: VHR inh abs) | PrPC confirm 72 | LD9 cytotox inactive
COC(=O)CSc1nc(-c2ccccc2)nc2ccccc12	PrPC surface inh 106 | PrPC confirm 113 | LD9 cytotox inactive
CCN(CC)CC(C)(C)C(=O)/C=C/c1ccc(/C=C/C(=O)C(C)(C)CN(CC)CC)cc1	PrPC surface inh 90 (no result: Mtb hypoxia inh, VHR inh abs, SARS 3CLpro inh) | PrPC confirm 105 | LD9 cytotox 96
CCOc1ccc(S(=O)(=O)n2cc(-c3ccc(F)cc3)c(N)n2)cc1	none
CC(=O)[C@@]1(O)CCC2C3CC(C)C4=CC(=O)CC[C@]4(C)C3CC[C@@]21C (stereo partly specified)	none (no result: VHR inh abs, PrPC surface inh, MazEF act, PrP UTR inh, SARS 3CLpro inh)
Cc1cc(Cl)c(S(=O)(=O)N2CCCC2)cc1OCC(=O)NC1CCCCC1	PrPC surface inh 26 | PrPC confirm inactive | LD9 cytotox inactive
CCN(CC)C(=O)C=Cc1ccccc1	none (no result: VHR inh abs, PrPC surface inh, MazEF act, PrP UTR inh, SARS 3CLpro inh)
CC(Sc1ccc2ccccc2n1)C(=O)O (stereo unspecified)	PrPC surface inh 115 | PrPC confirm 123 | LD9 cytotox inactive
Cn1c(=O)c([N+](=O)[O-])c(Cl)c2ccccc21	PrPC surface inh 57.0 | PrPC confirm 50.1 | LD9 cytotox 98.0
Cc1cc(C=C2C(=N)N3C(=NC2=O)SN=C3S(C)(=O)=O)c(C)n1-c1ccccc1	none (no result: VHR inh abs, PrPC surface inh, MazEF act, PrP UTR inh, SARS 3CLpro inh)
CC1CCCCN1C(=O)C12CCC(C)(C(=NO)C1)C2(C)C (stereo unspecified)	none (no result: VHR inh abs, PrPC surface inh, MazEF act, PrP UTR inh, SARS 3CLpro inh)
COc1ccc2c(c1)CCC1C2CC[C@]2(C)C(C(C)=O)CC12 (stereo partly specified)	none (no result: VHR inh abs, PrPC surface inh, MazEF act, PrP UTR inh, SARS 3CLpro inh)
O=C(NC1CCCCCCC1)c1cc(COc2ccc3ncccc3c2)on1	PrPC surface inh 28 | PrPC confirm inactive | LD9 cytotox 18
O=S(=O)(Nc1ccc(-n2cccc2)cc1)c1ccc(Cl)c(Cl)c1	none
Cc1cccc(N2CCN(C(=O)c3cc(S(=O)(=O)N4CCCC4)cn3C)CC2)c1C	PrPC surface inh 24 | PrPC confirm inactive | LD9 cytotox inactive
Brc1ccc(-c2csc(NNC3=NCCCCC3)n2)cc1	none
COc1ccccc1Cn1c(=S)[nH]c2ccc(Br)cc2c1=O	none
COc1ccc(/C=C/C(=O)Nc2ccc(-n3nncc3-c3ccc(OC)c(OC)c3)cc2)cc1OC	PrPC surface inh 24.8 | PrPC confirm 28.0 | LD9 cytotox 9.9
COc1ccc(C(N)c2csc(Nc3ncccn3)n2)cc1 (stereo unspecified)	PrPC surface inh 36 (no result: Mtb hypoxia inh, VHR inh abs, MazEF act, PrP UTR inh, SARS 3CLpro inh) | PrPC confirm inactive | LD9 cytotox inactive
O=C(CSc1nnc(NC(=O)c2ccccc2F)s1)NCc1ccc(F)cc1	PrPC surface inh 35 | PrPC confirm inactive | LD9 cytotox inactive
COc1cc(C=Nn2c(C)n[nH]c2=S)ccc1OCc1ccc(F)cc1	none (no result: VHR inh abs, PrPC surface inh, MazEF act, PrP UTR inh, SARS 3CLpro inh)
O=C(NN=Cc1cccnc1)c1cccc(S(=O)(=O)N2CCCC2)c1	none (no result: VHR inh abs, PrPC surface inh, MazEF act, PrP UTR inh, SARS 3CLpro inh)
COc1ccc(-c2cc(NCCc3ccncc3)n3ncnc3n2)cc1	PrPC surface inh 106 (no result: Mtb hypoxia inh) | PrPC confirm inactive | LD9 cytotox inactive
O=S(=O)(Nc1ccc(Cc2ccncc2)cc1)c1ccc(Cl)c(Cl)c1	PrPC surface inh 31 | PrPC confirm 32 | LD9 cytotox 16
CC12CCC(O)CC1CCC1C2CCC2(C)C(C3=CC(=O)OC3)C(O)CC12O (stereo unspecified)	none (no result: Mtb hypoxia inh, VHR inh abs, SARS 3CLpro inh)
Cc1cccc2cc(C=NNC(=O)[C@H]3C[C@@H]3c3ccccc3)c(Cl)nc12	none (no result: VHR inh abs, PrPC surface inh, MazEF act, PrP UTR inh, SARS 3CLpro inh)
C[C@H]1c2cccc(O)c2C(O)=C2C(=O)[C@]3(O)C(O)=C(C(N)=O)C(=O)[C@@H](N(C)C)C3[C@@H](O)C21 (stereo partly specified)	none (no result: Mtb hypoxia inh, VHR inh abs, SARS 3CLpro inh)
N#Cc1c([N+](=O)[O-])cc([N+](=O)[O-])cc1S(=O)(=O)Cc1ccccc1	PrPC surface inh 42 (not shown: Mtb hypoxia inh, VHR inh abs, SARS 3CLpro inh) | PrPC confirm 84 | LD9 cytotox 98
